The nature of test [1]: qHTS assay for small molecule agonists of retinoid X receptor alpha signaling (AID 588544). The following applies: HEK293T RXRa-UAS-bla, beta-lactamase reporter, 18 h; 530 nm emission. (In general: qHTS replaces the single test concentration by a dilution series.)
Test [2] addresses Thyroid hormone receptor beta (Homo sapiens) (UniProt P10828). The test can be described thus: qHTS assay for small molecule agonists of thyroid hormone receptor beta signaling (AID 588545; calls by dose curve;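 further: 0% = DMSO only and 100% = 10 nM T3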). The settings on record: TR-UAS-bla GripTite HEK 293, beta-lactamase ratio, agonist mode, 18 h, percent of T3 response, DMSO as zero; series mostly up to 76.7 µM. In a few lines: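 Compounds were tested as agonists in TR-UAS-bla-GripTite HEK 293 cells. After 18 hrs at 37 C, CCF4 substrate was added and fluorescence read after 2 hrs at room temperature.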

Test [3] is described as follows: qHTS assay for small molecule antagonists of retinoid X receptor alpha signaling (AID 588546; active means well fitted inhibition curve with a large enough effect in the signal ratio, with a control signal flat, not every such curve was filed as active; the % refers to the signal ratio;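 further: cells stimulated with 9-cis-retinoic acid as agonist; on the % scale 0 is the no-effect control and ±100 the full control effect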). The following applies: HEK293T RXRa-UAS-bla, beta-lactamase ratio, antagonist mode; measured here: W530 green channel, cytotoxicity proxy. In a few lines:
(§1)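 Beta-lactamase reporter inhibition, read as CCF4 fluorescence ratio (ex 405, em 460/530 nm) after 2 h at RT. HEK293T UAS-bla cells, 2500/well, were stimulated with 9-cis-RA at 500 or 100 nM final alongside test compound for 18 h at 37 C.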

Test [4] has as its target Retinoic acid receptor RXR-alpha (Homo sapiens) (UniProt P19793). The description is as above. The settings on record: HEK293T RXRa-UAS-bla, beta-lactamase ratio, antagonist mode. The gist of the method:
as §1

Test [5] has as its target Thyroid hormone receptor beta (Homo sapiens) (UniProt P10828). The test can be described thus: qHTS assay for small molecule antagonists of thyroid hormone receptor beta signaling (AID 588547; active means well fitted inhibition curve with a large enough effect in the signal ratio, with a control signal flat, not every such curve was filed as active; the % refers to the signal ratio;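 further: cells stimulated with 0.4 nM T3 agonist during compound exposure; on the % scale 0 is the no-effect control and ±100 the full control effect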). The following applies: TR-UAS-bla HEK293, beta-lactamase ratio, antagonist mode, 18 h. In a few lines: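 Inhibition of T3-driven (0.4nM final) beta-lactamase reporter activity was measured over 0.59 nM to 92 uM compound after 18 h at 37 C. The cells were GripTite HEK293 TR-UAS-bla in charcoal/dextran-stripped serum, with CCF4 ratio read-out and IC50 from Hill fits.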

A short description of test [6]: qHTS assay for small molecule agonists of the antioxidant response element (ARE) signaling pathway (AID 651741; active means well fitted activation curve with a large enough effect in the signal ratio; the % refers to the signal ratio; further: % of control where 0% means no effect). The settings on record: HepG2 ARE-bla reporter, beta-lactamase FRET ratio, 16 h; series mostly up to 96 µM. In a few lines: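 Beta-lactamase reporter under ARE control in HepG2 cells, 2,000 per well, was induced by 16 h compound treatment at 37 C. Read-out was fluorescence from LiveBLAzer B/G FRET substrate after 2 h at room temperature.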

Test [7] in a line: qHTS assay for small molecule activators of the nuclear factor-kappa B (NF-kB) signaling pathway (AID 651749; active means well fitted activation curve with a large enough effect in the signal ratio; the % refers to the signal ratio; further: % of control where 0% means no effect). The settings on record: NF-kB-bla ME-180 cells, beta-lactamase FRET ratio, 16 h; stronger effect = higher value. In a few lines: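 Activation measured after 16 hr compound treatment at 37C, 5% CO2, of 2,000 ME-180 cells/well stably expressing an NF-kB response element–driven beta-lactamase reporter, via FRET-disruption fluorescence.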

Test [8] in a line: qHTS assay for small molecule disruptors of the mitochondrial membrane potential - 1 hr assay (AID 651754; calls by dose curve; further: on the % scale 0 is the no-effect control and ±100 the full control effect; nearly all actives have a fitted effect of over 35% in size). The following applies: series mostly up to 92.2 µM. The gist of the method:
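Loss of mitochondrial potential shifts the cationic dye from red mitochondrial aggregates to green cytoplasmic monomers. Cells (HepG2) are treated with compound for 1 hr before a 30 min dye incubation at 37C.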

A short description of test [9]: qHTS assay for small molecule disruptors of the mitochondrial membrane potential - 5 hr assay (AID 651755; calls by dose curve; further: on the % scale 0 is the no-effect control and ±100 the full control effect; nearly all actives have a fitted effect of over 40% in size). The following applies: JC-1-type ratio dye; series mostly up to 92.2 µM. In a few lines:
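Membrane-potential dye readout: red aggregate (540 ex/590 em) versus green monomer (490 ex/535 em) fluorescence after 30 min dye loading, following 5 hr compound exposure at 37C of overnight-plated HepG2 cells.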

Test [10] concerns the target Tumor necrosis factor (Homo sapiens) (UniProt P01375). The test can be described thus: qHTS assay to identify small molecules that stimulate Tumor Necrosis Factor-alpha (TNF-alpha) secretion (AID 651757; active means well fitted curve in the direction sought with a large enough effect in the signal ratio; the % refers to the signal ratio; further: 0% is about no effect). The following applies: Human cells, HTRF 665/615 ratio; series mostly up to 92.2 µM. The gist of the method: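 Human monocytic THP-1 cells are plated, treated with compound and held at 37 C for 17 hrs. Labeled anti-TNF-alpha antibody mixture is then added; after 3 hr at room temperature, TR-FRET signal reports secreted TNF-alpha.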

A short description of test [11]: qHTS assay to identify small molecules that stimulate interleukin-8 (IL-8) secretion (AID 651758; active means well fitted activation curve with a large enough effect in the signal ratio; the % refers to the signal ratio; further: 0% is about no effect). The following applies: HTRF ratio (665/615); series mostly up to 92.2 µM. In a few lines: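 Secreted IL-8 measured homogeneously by TR-FRET (two labelled anti-IL-8 antibodies, 1-3 h at room temperature) after a 16 h, 37 C compound treatment of THP-1 cells at 2000 cells/well.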

A short description of test [12]: qHTS assay for environmental chemicals that activate the Aryl hydrocarbon Receptor (AhR) signaling pathway (AID 651777; active means well fitted curve in the direction sought with a large enough effect; an effect the other way counts as inactive or inconclusive; further: % of control where 0% means no effect; nearly all actives have a fitted effect of over 15% in size). The following applies: 1A2-DRE human hepatoma cells, luciferase, 24 h; activation: stronger effect = higher value. In a few lines:
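Measured luciferase activity, read 30 min after One-Glo addition at room temperature, from human hepatoma cells bearing a dioxin response element–CYP1A2 promoter reporter and exposed to compound for 24 hr at 37 C.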

For test [13], the target named is Peroxisome proliferator-activated receptor alpha (Homo sapiens) (UniProt Q07869). Kind of test: qHTS assay for small molecule agonists of the peroxisome proliferator-activated receptor alpha (PPARalpha) signaling pathway (AID 651778; active means well fitted curve in the direction sought with a large enough effect; an effect the other way counts as inactive or inconclusive; further: % of control where 0% means no effect). The settings on record: PathHunter PPARalpha complementation, chemiluminescence, 6 h; stronger effect = higher value. In a few lines:
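Chemiluminescence from complemented enzyme reported PPARalpha activation in cells after 6 hr of compound treatment at 37 C. The detection reagent was incubated for 60 min at room temperature, and compounds were scored as agonists.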

For test [14], the target named is Nuclear receptor ROR-gamma (Homo sapiens) (UniProt P51449). Kind of test: qHTS assay for small molecule antagonists of the retinoid-related orphan receptor gamma (ROR-gamma) signaling pathway (AID 651802; active means well fitted curve in the direction sought with a large enough effect; an effect the other way counts as inactive or inconclusive;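 further: CHO cells with doxycycline-induced ROR-gamma expression; on the % scale 0 is the no-effect control and ±100 the full control effect; nearly all actives have a fitted effect of over 60% in size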). The following applies: ROR-gamma antagonist cell reporter assay; series mostly up to 92.2 µM. In a few lines: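 Steps: cells dispensed; compound or DMSO transferred by pin tool; doxycycline added to induce the ROR response element-driven luciferase; plates held 16hr at 37C; ONE-Glo added and luminescence measured.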
Chain of Nuclear receptor ROR-gamma (Homo sapiens) (P51449 whole entry, looked up): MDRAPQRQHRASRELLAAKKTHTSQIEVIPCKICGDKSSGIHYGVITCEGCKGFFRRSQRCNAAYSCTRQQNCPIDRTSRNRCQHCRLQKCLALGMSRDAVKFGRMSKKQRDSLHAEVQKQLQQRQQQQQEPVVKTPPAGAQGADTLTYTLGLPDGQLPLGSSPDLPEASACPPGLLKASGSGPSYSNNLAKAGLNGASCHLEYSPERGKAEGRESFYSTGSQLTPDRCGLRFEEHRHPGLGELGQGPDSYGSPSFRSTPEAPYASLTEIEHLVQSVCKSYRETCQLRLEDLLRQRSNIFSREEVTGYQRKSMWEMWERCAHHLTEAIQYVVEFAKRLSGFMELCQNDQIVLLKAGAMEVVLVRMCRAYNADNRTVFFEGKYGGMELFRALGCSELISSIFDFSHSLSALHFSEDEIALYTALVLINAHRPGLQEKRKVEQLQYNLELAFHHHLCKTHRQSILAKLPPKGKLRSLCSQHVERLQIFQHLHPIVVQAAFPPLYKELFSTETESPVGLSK

A short description of test [15]: qHTS assay for small molecule agonists of the antioxidant response element (ARE) signaling pathway measured by Nrf2-dependant transcriptional activity (AID 720636). Further: % of control where 0% means no effect. The settings on record: ARE-luc HepG2, Nrf2 luciferase reporter, 16 h; series mostly up to 92.4 µM. The gist of the method: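 In HepG2 cells engineered with an Nrf2-responsive luciferase gene, ARE induction was quantified as luminescence after 16 hr compound treatment at 37 C.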

Test [16] in a line: qHTS assay for small molecule antagonists of the retinoid-related orphan receptor gamma (ROR-gamma) signaling pathway - cell viability counter screen (AID 720652).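 Further: CHO reporter cells with doxycycline-induced ROR-gamma expression; compound exposure lasted 16 hr before ATP read; on the % scale 0 is the no-effect control and ±100 the full control effect.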 The settings on record: RORgamma reporter cell line viability counter screen; series mostly up to 92.2 µM. In a few lines: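 Steps: seed CHO cells bearing TET-inducible ROR and ROR response element-luciferase; rest 5 hr at 37 C; add compound, then doxycycline; incubate 16 hr; add CellTiter-Glo and read luminescence as ATP-based viability.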

A short description of test [17]: qHTS assay for small molecule agonists of the antioxidant response element (ARE) signaling pathway measured by Nrf2-dependant transcriptional activity - cell viability counter screen (AID 720653). Further: on the % scale 0 is the no-effect control and ±100 the full control effect. The settings on record: ARE-bla HepG2 viability, CellTiter-Glo ATP luminescence, 16 h; stronger effect = lower value. In a few lines: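 Cytotoxicity counter screen: intracellular ATP quantified by CellTiter-Glo luminescence in the same ARE-bla HepG2 plates, after 16 h compound exposure and a 2 h beta-lactamase substrate step.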

Test [18] concerns the target Voltage-gated inwardly rectifying potassium channel KCNH2 (Homo sapiens) (UniProt Q12809). Kind of test: qHTS Assay for Small Molecule Inhibitors of the Human hERG Channel Activity (AID 588834; active means well fitted curve in the direction sought with a large enough effect; an effect the other way counts as inactive or inconclusive;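 further: top concentration of the series differs between compounds; on the % scale 0 is the no-effect control and ±100 the full control effect; lower thallium flux fluorescence means stronger hERG block; nearly all actives have a fitted effect of over 50% in size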). The settings on record: U2OS BacMam hERG, FluxOR thallium flux fluorescence; series mostly up to 92.2 µM. In a few lines:
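Thallium-flux (FluxOR) read-out on FDSS: fluorescence read 10 s before and 2 min after stimulation buffer. hERG-BacMam-transduced U2OS cells, compound exposure about 10 min. AC50 by standard Hill equation.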

Test [19] can be described thus: qHTS assay for small molecule activators of the p53 signaling pathway (AID 651743; active means well fitted activation curve with a large enough effect in the signal ratio, not every such curve was filed as active; the % refers to the signal ratio; further: % of control where 0% means no effect). The settings on record: HCT-116 p53RE-bla, beta-lactamase FRET ratio, 16 h; stronger effect = higher value. In a few lines:
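After 16 hours compound treatment at 37 C, HCT-116 cells stably expressing p53RE-driven beta-lactamase were loaded with LiveBLAzer B/G FRET substrate for 2 hours at room temperature. Fluorescence intensity served as the p53 activation read-out.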

Each structure is given as a SMILES string. Values joined by “and” are separate entries in the source; they are usually repeats but may differ in a detail not shown here. Equal values may be shown once. Inconclusive results are not listed. Active and inactive are the calls of the source. Unless noted, the call rests on the fitted dose curve; in most records, active means well fitted curve in the direction sought with a large enough effect in the repeat runs; inconclusive means weak or mixed curves; inactive means no such curve, though single readings can be large; an effect the other way counts as inactive or inconclusive.

Chain of Retinoic acid receptor RXR-alpha (Homo sapiens) (P19793 whole entry, looked up): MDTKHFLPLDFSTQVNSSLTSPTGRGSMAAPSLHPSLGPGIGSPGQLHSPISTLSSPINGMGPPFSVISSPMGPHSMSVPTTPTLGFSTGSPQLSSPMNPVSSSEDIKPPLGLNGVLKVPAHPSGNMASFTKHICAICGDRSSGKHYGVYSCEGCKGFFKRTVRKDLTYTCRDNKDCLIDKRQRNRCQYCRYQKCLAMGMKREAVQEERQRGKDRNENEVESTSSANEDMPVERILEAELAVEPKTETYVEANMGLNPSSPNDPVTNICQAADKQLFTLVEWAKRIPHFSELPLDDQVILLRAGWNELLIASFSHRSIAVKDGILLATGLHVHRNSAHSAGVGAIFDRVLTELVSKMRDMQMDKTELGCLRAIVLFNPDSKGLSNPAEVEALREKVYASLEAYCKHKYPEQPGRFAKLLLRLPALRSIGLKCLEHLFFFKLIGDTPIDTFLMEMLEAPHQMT
Chain of Tumor necrosis factor (Homo sapiens) (P01375 whole entry, looked up): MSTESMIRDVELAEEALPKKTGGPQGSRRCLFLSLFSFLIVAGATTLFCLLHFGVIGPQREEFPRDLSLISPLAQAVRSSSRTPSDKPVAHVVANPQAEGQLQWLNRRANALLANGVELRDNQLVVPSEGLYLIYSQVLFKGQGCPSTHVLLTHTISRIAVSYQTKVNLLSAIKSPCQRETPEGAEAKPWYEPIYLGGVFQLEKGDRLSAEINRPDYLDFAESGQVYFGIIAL
Chain of Thyroid hormone receptor beta (Homo sapiens) (P10828 whole entry, looked up): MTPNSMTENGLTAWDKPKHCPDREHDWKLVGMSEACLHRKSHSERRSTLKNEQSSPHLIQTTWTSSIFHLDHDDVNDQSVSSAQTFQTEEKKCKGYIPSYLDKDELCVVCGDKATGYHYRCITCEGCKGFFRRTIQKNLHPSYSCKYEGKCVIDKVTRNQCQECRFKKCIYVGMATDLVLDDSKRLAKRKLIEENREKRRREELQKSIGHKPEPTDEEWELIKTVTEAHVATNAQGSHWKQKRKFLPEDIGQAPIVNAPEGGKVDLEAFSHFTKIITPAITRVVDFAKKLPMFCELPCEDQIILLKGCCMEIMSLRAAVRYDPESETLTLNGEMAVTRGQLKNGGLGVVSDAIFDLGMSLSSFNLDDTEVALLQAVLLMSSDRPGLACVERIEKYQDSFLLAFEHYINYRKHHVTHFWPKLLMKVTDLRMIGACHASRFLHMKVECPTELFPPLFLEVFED
Chain of Peroxisome proliferator-activated receptor alpha (Homo sapiens) (Q07869 whole entry, looked up): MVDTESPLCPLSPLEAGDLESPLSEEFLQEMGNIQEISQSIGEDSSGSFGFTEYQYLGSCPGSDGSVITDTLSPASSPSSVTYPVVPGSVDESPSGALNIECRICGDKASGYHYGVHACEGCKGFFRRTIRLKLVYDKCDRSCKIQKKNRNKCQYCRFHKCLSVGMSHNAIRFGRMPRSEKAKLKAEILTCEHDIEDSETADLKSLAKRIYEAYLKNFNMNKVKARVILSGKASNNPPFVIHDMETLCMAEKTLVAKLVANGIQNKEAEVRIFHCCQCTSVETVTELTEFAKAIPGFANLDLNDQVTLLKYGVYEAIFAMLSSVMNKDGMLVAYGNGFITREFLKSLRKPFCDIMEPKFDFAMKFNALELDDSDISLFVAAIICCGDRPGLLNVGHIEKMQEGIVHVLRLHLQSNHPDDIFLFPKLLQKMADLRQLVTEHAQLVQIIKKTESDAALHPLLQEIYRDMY
Chain of Voltage-gated inwardly rectifying potassium channel KCNH2 (Homo sapiens) (Q12809 whole entry, looked up): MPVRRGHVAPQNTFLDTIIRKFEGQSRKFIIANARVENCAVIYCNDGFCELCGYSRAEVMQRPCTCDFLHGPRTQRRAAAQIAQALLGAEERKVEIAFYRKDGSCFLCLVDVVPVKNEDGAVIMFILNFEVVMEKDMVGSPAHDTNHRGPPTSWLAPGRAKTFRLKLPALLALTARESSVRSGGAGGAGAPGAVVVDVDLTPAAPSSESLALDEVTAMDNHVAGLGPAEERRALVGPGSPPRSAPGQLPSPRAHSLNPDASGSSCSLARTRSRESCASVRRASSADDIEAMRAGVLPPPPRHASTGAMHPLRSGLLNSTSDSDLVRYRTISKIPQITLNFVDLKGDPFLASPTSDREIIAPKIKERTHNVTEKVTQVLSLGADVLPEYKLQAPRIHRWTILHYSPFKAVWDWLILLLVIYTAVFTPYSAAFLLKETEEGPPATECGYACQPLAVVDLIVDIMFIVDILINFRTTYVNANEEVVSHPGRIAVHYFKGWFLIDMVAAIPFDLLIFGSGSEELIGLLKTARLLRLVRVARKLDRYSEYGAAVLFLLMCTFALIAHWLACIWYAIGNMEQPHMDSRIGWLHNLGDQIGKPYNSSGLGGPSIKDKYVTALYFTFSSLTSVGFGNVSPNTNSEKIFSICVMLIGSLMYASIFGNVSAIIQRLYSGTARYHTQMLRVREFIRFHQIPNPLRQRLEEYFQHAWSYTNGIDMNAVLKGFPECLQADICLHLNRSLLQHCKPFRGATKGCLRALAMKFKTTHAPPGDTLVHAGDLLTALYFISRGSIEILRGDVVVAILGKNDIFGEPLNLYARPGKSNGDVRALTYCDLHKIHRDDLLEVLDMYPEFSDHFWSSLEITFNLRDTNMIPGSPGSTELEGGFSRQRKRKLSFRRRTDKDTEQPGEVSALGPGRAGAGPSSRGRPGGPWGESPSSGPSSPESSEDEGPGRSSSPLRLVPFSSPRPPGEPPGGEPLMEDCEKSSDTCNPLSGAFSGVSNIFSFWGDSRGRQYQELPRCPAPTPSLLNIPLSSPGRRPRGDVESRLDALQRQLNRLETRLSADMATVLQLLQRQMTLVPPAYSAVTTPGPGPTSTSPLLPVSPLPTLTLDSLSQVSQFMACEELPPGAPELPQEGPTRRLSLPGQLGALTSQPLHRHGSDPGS

As for `CC(O)COC(C)(C)C` (stereo not drawn), the max response is -7.25% in [1]; 0.664% in test [3]; -2.68% (inactive) in test [4]; -3.92% (inactive) in test [13]; 7.93% (inactive) in test [17]. For the same compound, the result in test [2] and in test [15] was inactive. Also, the activity change % (negative = inhibition) in [5] is -13.8% (inactive). For the same compound, the Potency entry in test [6], in test [8], in test [9], in test [10], in [11] and in [14] was “inactive” in each case. Moreover, the Potency result in [16] was “inactive”. The activation was -0.964% (inactive) in [7] and -0.0727% (inactive) in test [12].
As for `Nc1nc2ccccc2[nH]1`, the outcome in test [2] and in test [15] was inactive. Besides, the max response in test [3] was -22%; in [4] it was -2.52% (inactive); in test [13], -2.62% (inactive); in test [17], -4.79% (inactive). Also, the activity change % (negative = inhibition) in test [5] is 16% (inactive). Moreover, the Potency entry in [18], in test [6], in [8], in test [9], in test [10] and in test [11] was “inactive” in each case. Moreover, in test [16], the Potency entry was “inactive”. In addition, the activation in test [19] was 1.82% (inactive); in test [12], 11.9% (inactive).
In the case of `CC(C=O)Cc1ccc(C(C)(C)C)cc1` (stereo not drawn), the max response in test [1] was -4.78% and -12.5%; in [3], 2.84% and -3.45%; in [4] it was -0.768% (inactive) and 2.1% (inactive); in test [13], -2% (inactive) and -1.24% (inactive); in test [17] it was -4.71% (inactive) and -17.8% (inactive). In addition, the result in test [2] and in [15] was inactive. In addition, the activity change % (negative = inhibition) in [5] was 4.73% (inactive) and 0.44% (inactive). Besides, the Potency result in [6], in test [8], in [9], in test [10] and in [16] was “inactive” each time. In addition, the activation is 3.13% (inactive) and -1.47% (inactive) in test [19]; 0.301% (inactive) and -1.84% (inactive) in test [12].
As for `Cc1ccco1`, the max response was -10.8% in test [1]; -5.98% in test [3]; 5.14% (inactive) in test [4]; -4.89% (inactive) in test [13]; -4.14% (inactive) in test [17]. Also, the result in test [2] and in test [15] was inactive. The results for the activation in test [19], in test [7] and in test [12] were 2.07% (inactive), -0.364% (inactive) and -0.591% (inactive), respectively. In addition, the Potency result in test [8], in [9], in test [10], in test [14] and in test [16] was “inactive” each time.
